Bioassay records from PubChem.
NPR1 antag – antagonists of human natriuretic peptide receptor Npr1. P16066. HEK293 hNpr1 GloSensor cGMP, ANP-stimulated luminescence. Potency, µM (top dose mostly 46.3 µM), hits mostly inhibitors. 76,000 tested, 1.6% active. AID 1347048; calls by dose curve; also: nearly all actives have a fitted effect of over 60% in size
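HEK293 cells stably expressing human Npr1 and cGMP GloSensor pGS-40F, loaded 2 h with 2% GloSensor reagent, given compound 30 min at room temperature. Luminescence read before and 20 min after 0.1 nM hNppA.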
NIH3T3 tox – kills NIH 3T3 cells; NIH 3T3 viability, CellTiter-Glo ATP luminescence, 48-72 h; Potency, µM (highest dose often 96.7 µM), hits mostly inhibitors; 94,000 tested, 4.3% active; AID 1345082; also: nearly all actives have a fitted effect of over 55% in size
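Cells were seeded at 400 per well, treated with pin-transferred compound, and kept 48 or 72 hr at 37 °C before CellTiter-Glo addition and luminescence imaging of cellular ATP.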
GPT2 inhibitor – blocks human glutamate pyruvate transaminase 2. Recombinant GPT2, coupled pyruvate oxidase/HRP Amplex Red fluorescence. 100,000 tested, 0.25% active. Potency, µM (top dose mostly 57.7 µM), hits mostly inhibitors. Q8TD30; also: nearly all actives have a fitted effect of over 60% in size
Target sequence (Q8TD30 whole entry, looked up): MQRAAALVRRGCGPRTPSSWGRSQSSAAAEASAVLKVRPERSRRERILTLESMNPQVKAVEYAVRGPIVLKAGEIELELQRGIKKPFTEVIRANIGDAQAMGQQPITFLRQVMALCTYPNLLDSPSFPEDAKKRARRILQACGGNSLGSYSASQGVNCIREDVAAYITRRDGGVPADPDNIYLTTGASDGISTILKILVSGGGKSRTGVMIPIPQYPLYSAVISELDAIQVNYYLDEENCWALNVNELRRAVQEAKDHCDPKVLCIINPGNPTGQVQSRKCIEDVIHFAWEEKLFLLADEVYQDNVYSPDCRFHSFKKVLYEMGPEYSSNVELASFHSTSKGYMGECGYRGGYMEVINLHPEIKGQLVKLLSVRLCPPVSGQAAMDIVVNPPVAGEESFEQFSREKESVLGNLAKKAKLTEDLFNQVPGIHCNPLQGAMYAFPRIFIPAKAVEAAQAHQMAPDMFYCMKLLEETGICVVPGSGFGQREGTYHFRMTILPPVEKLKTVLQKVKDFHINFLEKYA
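Inhibition is scored from Amplex Red fluorescence generated when pyruvate oxidase and HRP act on pyruvate released by GPT2. Reactions contain 10ng/uL enzyme, 250uM a-KG and 2mM L-alanine and run 30 min at room temperature.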
HEK cytotox – cytotoxic compounds in HEK 293 cells | 94,000 tested, 6.6% active | Potency, µM (doses to about 115 µM), usual class: inhibitors | HEK 293 viability, ATP luminescence (CellTiter-Glo), 48-72 h; also: nearly all actives have a fitted effect of over 60% in size
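HEK 293 cells seeded at 250 cells/well were exposed to compound for 48 or 72 hr at 37 degree Celsius. Viability taken as ATP content by CellTiter-Glo luminescence.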
FLuc inh – Photinus pyralis luciferase inhibition; P08659; AID 1347043; 76,000 tested, 2.5% active; Potency, µM (top dose mostly 115 µM), most hits filed as inhibitors; purified P. pyralis luciferase, luminescence, biochemical; also: nearly all actives have a fitted effect of over 65% in size
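FLuc 10nM, D-luciferin 10uM, ATP 10uM, Mg acetate 10mM, Tris acetate pH 7.5, Tween/BSA; cpd qHTS; enzyme added last; CCD luminescence.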
Of the large screens only hits and unclear results are named; the others gave an inactive call. This is a sample that favours compounds with a hit; in the whole collection about 10% have one here. Unless noted, calls follow the shape of the dose curve; as a rule, active = well fitted curve in the direction sought with a large enough effect; inconclusive = small, poorly fitted or top-dose-only effect, or another doubt; inactive = no such curve, though single readings can be large; an effect the other way counts as inactive or inconclusive.

CCOCC1(C)COc2ccc(C(=O)Nc3cccnc3)cc2N1 (centres undefined)	HEK cytotox inconclusive
O=C(Cc1cccc(Cl)c1)N1CCc2nc(C3CC3)nc(-c3ccc(Cl)cc3)c2C1	NIH3T3 tox inconclusive, HEK cytotox inconclusive
Cc1noc(C)c1-c1cnc(NC(=O)c2ccc(Cl)cc2)c2c1CCO2	NIH3T3 tox 89.1µM
c1ccc2ncc(CNC[C@H]3Cn4c(-c5ccc6c(c5)OCCO6)cnc4CO3)cc2c1	NPR1 antag 35µM, NIH3T3 tox inconclusive, GPT2 inhibitor inconclusive, HEK cytotox 50µM, FLuc inh inconclusive
Cc1nn(-c2ccccc2)c2c1C(C(C)C)N(C1CCN(C(=O)Cc3cccc(Cl)c3)C1)C2=O (centres undefined)	NIH3T3 tox 35µM, HEK cytotox 45µM (no result: NPR1 antag, GPT2 inhibitor, FLuc inh)
Cc1ccc([S+](=O)([O-])N2CCN(c3nccc(Nc4ccccc4Cl)n3)CC2)cc1	NIH3T3 tox inconclusive, HEK cytotox inconclusive (no result: NPR1 antag, FLuc inh)
CNC(=O)c1cc(C)nc2onc(C3CCN(C(=O)c4ccc(C)cc4)C3)c12 (centres undefined)	none (no result: NPR1 antag, GPT2 inhibitor, FLuc inh)
Cc1ccc(C(=O)NC2CCN(c3cc(-c4cccs4)[nH]n3)CC2)c(C)c1	NIH3T3 tox 32µM, HEK cytotox inconclusive
c1ccc(CCn2cnc3cccnc32)cc1	FLuc inh 39.8µM
CN(C)c1ccc(CN2CCNc3cnc(-c4ccccc4)cc3C2)cc1	NIH3T3 tox inconclusive, HEK cytotox 100µM
COc1ccc2nc3n(c2c1)[C@@H](CNCc1cnc2ccccc2c1)COC3	none
COc1ccc(C(=O)N2CCN3CCS(=O)(=O)N(C4CC4)C(=O)C3C2)c(OC)c1 (centres undefined)	none (no result: NPR1 antag, FLuc inh)
CCOc1ccccc1NC(=O)N1CCC(c2nc(-c3cccn3C)no2)CC1	NIH3T3 tox inconclusive, HEK cytotox inconclusive (no result: NPR1 antag, FLuc inh)
CC1(c2ccccc2)N(Cc2ccccc2F)C(=O)OC12CCN(C(=O)Cc1ccc(O)cc1)CC2 (centres undefined)	NIH3T3 tox 22µM, HEK cytotox inconclusive
O=C(CCC1CCCC1)N1CCCC(CN2CCCC2)CC1 (centres undefined)	NIH3T3 tox inconclusive, HEK cytotox inconclusive
O=c1[nH]c(C2CCCN(Cc3ccc(F)cc3)C2)nn1-c1ccc(Cl)cc1 (centres undefined)	NIH3T3 tox 35µM, HEK cytotox 45µM
Cc1noc(C)c1-c1ccc2c(n1)CN(Cc1ccc(C(F)(F)F)cc1)C(=O)CO2	NIH3T3 tox inconclusive, HEK cytotox inconclusive
Cc1nn(-c2ccccc2)c2c1C(C)N(CC1CN(C(=O)c3ccc4c(c3)OCO4)C1)C2=O (centres undefined)	NIH3T3 tox 20µM, HEK cytotox inconclusive (no result: NPR1 antag, GPT2 inhibitor, FLuc inh)
O=[S+]([O-])(NC1CCCN(c2ccc3nnc(-c4ccccc4)n3n2)C1)c1ccccc1 (centres undefined)	NIH3T3 tox inconclusive, HEK cytotox 22µM (no result: NPR1 antag, GPT2 inhibitor, FLuc inh)
O=C(NC1CCCC1)c1ccc(OC2CCN(CCCC(F)(F)F)CC2)c(Cl)c1	NIH3T3 tox inconclusive, HEK cytotox 32µM
CC(C)NC(=O)C1CCC(=O)N1C1CCN(C(=O)Cc2ccccc2F)CC1 (centres undefined)	none (no result: NPR1 antag, FLuc inh)
O=C(Cc1ccc(F)cc1)N1CCN(c2nccc(Nc3ccccc3F)n2)CC1	NIH3T3 tox 18µM, HEK cytotox 18µM (no result: NPR1 antag, FLuc inh)
O=[S+]([O-])(c1ccccc1)N1CCn2c(nnc2-c2ccc(Cl)cc2)C1	NIH3T3 tox inconclusive, HEK cytotox inconclusive (no result: NPR1 antag, FLuc inh)
O=C(Nc1ccccc1F)C1CCN(C(=O)c2ncn3c2COC(c2ccc(F)cc2)C3)CC1 (centres undefined)	FLuc inh inconclusive
Cc1ccc(C2=NC3(CCN(C(=O)c4ccco4)CC3)ON2)cc1	FLuc inh 28µM
c1ccc(COc2ccc(CN3CCN(C4CCNC4)CC3)cc2)cc1 (centres undefined)	NIH3T3 tox 45µM, GPT2 inhibitor inconclusive, HEK cytotox inconclusive, FLuc inh inconclusive
CCCCn1c(=O)c(C(=O)NCc2cccc(Cl)c2)nc2cccnc21	NIH3T3 tox 35.5µM, HEK cytotox inconclusive (no result: NPR1 antag, FLuc inh)
COC(=O)c1ccc2c(c1)nc1n2[C@@H](CNCc2ccc3c(c2)OCO3)COC1	NPR1 antag inconclusive, NIH3T3 tox inconclusive, HEK cytotox inconclusive
O=C(CN1C(=O)NC(c2ccc(Cl)cc2)C2=C1COC2=O)Nc1cccc(Br)c1 (centres undefined)	NPR1 antag inconclusive, NIH3T3 tox inconclusive, HEK cytotox 20µM, FLuc inh inconclusive
COc1cccc(CCC(=O)NC2CCN(C(=O)c3cc4c(=O)[nH]c(C)cn4n3)CC2)c1	none
CCc1cnc(-c2ccccc2)[nH]1	none (no result: NPR1 antag, FLuc inh)
CC(C)C(=O)N1CCC2(CC1)OC(=O)N(Cc1ncccn1)C2(C)c1ccccc1 (centres undefined)	NIH3T3 tox 89µM
Cn1ncc2c(C(=O)NCc3cccnc3)cc(-c3cccc(F)c3)nc21	NIH3T3 tox inconclusive, HEK cytotox 79µM (no result: NPR1 antag, GPT2 inhibitor, FLuc inh)
Cc1cc2cc(-c3c(C)noc3C)nc(NC3CCN(C)CC3)c2o1	NIH3T3 tox 35µM, HEK cytotox 100µM
Cc1cc(C)c(S(=O)(=O)c2nnn3c2nc(NC2CCCC2)c2ccccc23)c(C)c1	none (no result: NPR1 antag, FLuc inh)
COc1ccc(-c2cc(N3CCC(NC(=O)c4ccc(C)c(C)c4)C3)n[nH]2)cc1 (centres undefined)	NIH3T3 tox inconclusive, GPT2 inhibitor inconclusive, HEK cytotox 50µM
COc1ccc(OCc2nc(C3CN(C(=O)C4(c5ccc(OC)cc5)CC4)C3)no2)cc1	NIH3T3 tox inconclusive, HEK cytotox inconclusive
Cc1cccc(-c2cccc(CN3CCCC(C(=O)NCC(F)F)C3)c2)c1 (centres undefined)	NIH3T3 tox inconclusive, HEK cytotox inconclusive (no result: NPR1 antag, FLuc inh)
O=C(CN1C(=O)NC(c2ccccc2Cl)C2=C1COC2=O)Nc1cccc(F)c1 (centres undefined)	HEK cytotox inconclusive, FLuc inh inconclusive
O=C(NCC(F)(F)F)c1ccc2oc(-c3ccncc3Cl)nc2c1	HEK cytotox inconclusive (no result: NPR1 antag, FLuc inh)
CCC1Oc2ccc(NC(=O)c3cccc(OC)c3)cc2CN(Cc2ccccc2)C1=O (centres undefined)	NIH3T3 tox inconclusive, HEK cytotox 45µM
COc1ccc(CN2CC(C(C)(C)C)Oc3nc(C)ccc3C2=O)cc1 (centres undefined)	NIH3T3 tox inconclusive (no result: NPR1 antag, FLuc inh)
COc1ccccc1CN1CCC2(CC1)OC(=O)N(Cc1ccccc1F)C2(C)c1ccccc1 (centres undefined)	NIH3T3 tox 28µM, HEK cytotox 35µM
CC1(COc2ccccc2)COc2ccc(C(=O)Nc3ccc4[nH]ccc4c3)cc2N1 (centres undefined)	NPR1 antag inconclusive, NIH3T3 tox 35µM, HEK cytotox 45µM, FLuc inh inconclusive
CNC(=O)c1cc(C)nc2onc(C3CCCN(C(=O)C4CCCC4)C3)c12 (centres undefined)	none (no result: NPR1 antag, GPT2 inhibitor, FLuc inh)
CC(C)=CCc1cc(C(O)C2NC(=O)CNC(=O)C(Cc3c[nH]c4ccccc34)NC(=O)C3CCCN3C(=O)CNC(=O)C(C(C)C)NC(=O)CNC2=O)ccc1O (centres undefined)	none (no result: NPR1 antag, NIH3T3 tox, HEK cytotox, FLuc inh)
Cc1cnc(-c2ccccc2)n1CCC1CCN(C(=O)C2(c3ccccc3)CC2)CC1	NIH3T3 tox inconclusive, HEK cytotox 35µM (no result: NPR1 antag, FLuc inh)
COc1ccc(NC(=O)COc2ccc(NC(=O)C3CC3)cn2)cc1	none
CC1(C)[C@H](Cc2cc(CN3CCOCC3)on2)C[C@@H]1N(Cc1ccco1)Cc1ccco1	NIH3T3 tox inconclusive, HEK cytotox inconclusive
